Results from ChEMBL document CHEMBL3988442, “University of Dundee, Small-Polar-MMV Screening Library” (2021).
Hit rate of the full screen: of about 48,000 compounds, about 13,000 (27%) showed an effect of 50% or more. The list shows a part of the results.

test system: Wolbachia pipientis; experiment: Anti-Wolbachia Cell-Based Screen; format: functional; set-up: scale not given: in the data most compounds retested in dose-response had high values; details: 5 µM

Row | Structure (SMILES) | Percent Effect
1 | O=C(NCCc1ccc2c(c1)OCO2)C1CCCN(Cc2ccco2)C1 (stereo not drawn) | -5.327%
2 | CCN1CC2(CCCCN2C(=O)c2ccsc2)CC1=O (stereo not drawn) | 92.4%
3 | Cc1nc(C2CCCCC2)sc1C(=O)O | -7.894%
4 | c1cnn(CC2CCCCN2c2ncnc3sccc23)c1 (stereo not drawn) | -1.869%
5 | O=C1CCNc2ncc(-c3ccccc3Cl)cc2CN1C1CC1 | 75.8%
6 | CCn1cc(CN(C)c2nc(C)c3ccc(S(C)(=O)=O)cc3n2)cn1 | -19.68%
7 | CCOCCn1c(=O)[nH]c2cc(C(=O)N(C)Cc3cc(C)[nH]n3)ccc21 | 4.063%
8 | COCC1CN(C(=O)COc2ccccc2)Cc2ncn(C)c21.O=C(O)C(F)(F)F (stereo not drawn) | -7.331%
9 | N#Cc1cc(N2CCC(CS(N)(=O)=O)CC2)c2ccccc2n1 | 3.151%
10 | CCN(C(=O)NCc1cccnc1N(C)C)C(C)c1cccnc1 (stereo not drawn) | -18.28%
11 | O=C(NCCN1CCOCC1)c1ccc(-c2ccccc2)[nH]c1=O | -12.34%
12 | CCOCc1ncn2c1CN(S(=O)(=O)c1cccs1)CC2 | -7.388%
13 | O=C1N(c2cccc(F)c2)Cc2nc(=O)[nH]n21 | -10.2%
14 | CNS(=O)(=O)CC(=O)N(Cc1c(F)cccc1Cl)C1CC1 | -9.118%
15 | CC(C)N(CCO)C(=O)C1CCC(=O)N(Cc2ccc(Cl)cc2)C1 (stereo not drawn) | 0.7255%
16 | CC(CS(C)(=O)=O)N(C(=O)Nc1cc(F)ccc1Cl)C1CC1 (stereo not drawn) | 14.25%
17 | O=C(O)C(F)(F)F.O=C(c1ccccc1F)N1CCC2(CC1)CC(Oc1ccccn1)CO2 (stereo not drawn) | 109.1%
18 | CN1CCO[C@@H]2CN(C(=O)NCc3cccc(F)c3)CC[C@@H]2C1 | 89.36%
19 | Cc1nnc2n1CCN(C(=O)CN1C(=O)CCOc3ccccc31)C2 | -10.74%
20 | CC(=O)NCCNc1nc(-c2ccccn2)nc2c1c(C)nn2C | -13.51%
21 | O=C(CCc1cc2n(n1)CCCN(C(=O)c1cccnc1)C2)NC1CC1 | -4.751%
22 | Cc1nc(CCNC(=O)c2cc(C(C)C)nn2C)sc1C | 143.4%
23 | CCOc1cccc(COC(=O)c2ccc(Cl)cn2)n1 | -10.12%
24 | CS(=O)(=O)c1cccc(S(=O)(=O)NCCCN2CCNC(=O)C2)c1 | 4.336%
25 | COc1ccc(C(=O)O)cc1-c1cccc2c1CCNC2 | 99.52%
26 | CCOC(=O)C1(Cc2ccccc2-c2ccccc2OC)CCNCC1.Cl | 172.1%

Row | Structure (SMILES) | Percent Effect
27 | CCOCc1cccc(NCc2c[nH]nc2-c2cccnc2)c1 | -7.599%
28 | c1cc2c(cc1-c1noc3c1CN(C1CCSC1)CC3)OCO2 (stereo not drawn) | 2.821%
29 | CCc1ccc(C(=O)NC2CCCN(c3ccn(C)n3)C2=O)o1 (stereo not drawn) | -13.64%
30 | Cc1ccc(N2CCCC3(CCCC(=O)N3)C2)nn1.O=C(O)C(F)(F)F (stereo not drawn) | -15.09%
31 | Cc1nc(-c2cccc(C(=O)O)c2)cc(C2CCCN(C(C)C)C2)n1 (stereo not drawn) | 109.5%
32 | CCS(=O)(=O)N1CCC2(CC1)CN(CC1CCOC1)c1ccccc12.O=C(O)C(F)(F)F (stereo not drawn) | 101.7%
33 | Cn1cc2c(n1)C(CNCc1ccco1)OCC2.O=C(O)C(F)(F)F.O=C(O)C(F)(F)F (stereo not drawn) | 145.8%
34 | Cc1ccc(N2CCC3(CN(Cc4ccncc4)CCC3(F)F)C2)nn1.O=C(O)C(F)(F)F.O=C(O)C(F)(F)F (stereo not drawn) | 101.6%
35 | Cn1ncnc1CNC1CCc2cc(Cl)ccc21 (stereo not drawn) | -6.658%
36 | COCCn1ccnc1CN1CCc2[nH]cnc2C1c1cccc(O)c1 (stereo not drawn) | 85.01%
37 | N#Cc1ccc(SCCOCCO)c(F)c1 | -11.88%
38 | O=C(c1cccc(Cl)c1Cl)N1CCN(CC(O)Cn2cccn2)CC1 (stereo not drawn) | -7.394%
39 | CCN(C)C[C@@H]1CN(Cc2cccc(O)c2)C[C@@H]1CO | -2.333%
40 | CC1=NN(c2ccc(C(=O)OCCNC(=O)c3ccncc3)cc2)CC1 | 6.071%
41 | CN1CCCC(c2nc3c([nH]2)CC(C)(C)CNC3=O)C1 (stereo not drawn) | -16.77%
42 | CS(=O)(=O)CCOCCNc1cncc(Br)c1 | -7.579%
43 | COC1CCN(C(=O)NCC(N)=O)CC(=O)N(C)c2ccccc21 (stereo not drawn) | 98.17%
44 | COc1ccc(C2CCCN2c2cnc3ccccc3n2)c(OC)c1 (stereo not drawn) | 8.411%
45 | COc1ccc(CN2C[C@@H]3CCCO[C@@H]3[C@H](NS(C)(=O)=O)C2)cc1.O=C(O)C(F)(F)F | -19.78%
46 | COc1cccc(CCC2CCCN(C(=O)c3ccccn3)C2)c1 (stereo not drawn) | -14.56%
47 | CN(C)CCNC(=O)Cc1cccc(I)c1 | 13.6%
48 | O=C(O)C(F)(F)F.O=C(c1cocn1)N1CCC2(CC1)CC(Oc1ccccn1)CO2 (stereo not drawn) | 3.532%
49 | c1cc(-c2nc(CN3CCn4c(nnc4C4CC4)C3)cs2)cs1 | -6.477%
50 | O=S(=O)(Cc1ccc(F)cc1)NCc1ccco1 | 9.126%
51 | Cc1nc(CN2CCc3cncnc3C2)oc1C | -4.156%
52 | Cc1csc(N2CCN(C(=O)c3cc(Cl)c[nH]3)CC2)n1 | -16.71%

Row | Structure (SMILES) | Percent Effect
53 | O=C(c1ccnnc1)N1CC[C@@H](O)[C@@H]1Cc1ccccc1 | 101.5%
54 | Cn1cc(C#N)cc1C(=O)N1CCC2(CCCN(CC3CCC3)C2=O)C1 (stereo not drawn) | -29.9%
55 | CC(C)N1CCCC(C(=O)NCCCc2cnn(C)c2)C1 (stereo not drawn) | -2.763%
56 | CC(C)(C)c1ccc2c(c1)CCN2C(=O)c1ccc(=O)[nH]n1 | -4.388%
57 | CNC(=O)c1cnc(/C=C/c2cc(OC)cc(OC)c2)s1 | 5.835%
58 | N#Cc1ccc(CNC(=O)NCCNC(=O)C2CCCC2)c(F)c1 | 4.725%
59 | O=C(NCC1CC(=O)N(CCc2ccccc2)C1)c1c(F)cccc1F (stereo not drawn) | -5.982%
60 | CCC(C)N(Cc1sccc1C)C(=O)c1cnc[nH]1 (stereo not drawn) | 112.1%
61 | O=C(CN1CCN(c2ccccc2F)CC1)Nc1ccc(Cl)cn1 | 4.247%
62 | Cc1noc(C)c1CSc1nc(=O)ccn1C(C)C | -1.27%
63 | COCCN1CCOCC2(CCCN(Cc3cccc(F)c3)C2)C1.O=C(O)C(F)(F)F.O=C(O)C(F)(F)F (stereo not drawn) | 114.4%
64 | CC(C)Nc1ccc2nc(C3CCN(C(C)C)CC3)nn2c1.O=C(O)C(F)(F)F | 7.625%
65 | Cl.c1cc(CNCc2ccnc(N3CCOCC3)c2)c2c(c1)OCO2 | 16.56%
66 | CC(C)N1CCCC(C(=O)N(C)CCCc2cnn(C)c2)C1 (stereo not drawn) | -3.497%
67 | CC(=O)N1CCN(CCNS(=O)(=O)c2cc(F)cc(F)c2)CC1 | 102.1%
68 | CO[C@@H]1CC[C@H]2[C@H]1OCCN2S(=O)(=O)C1CC1 | 111.8%
69 | O=C(CSC(F)(F)F)N1CCC2(CCCN(C3CCOCC3)C2=O)C1 (stereo not drawn) | 96.55%
70 | CCc1cnc(N2C[C@H](OCc3csc(C)n3)[C@H]3COC[C@H]32)nc1.O=C(O)C(F)(F)F.O=C(O)C(F)(F)F | 4.189%
71 | Cc1ccc(F)c(NC(=O)CCC(=O)N(C)Cc2cc(C3CC3)[nH]n2)c1 | -39.88%
72 | CCc1nc2n(n1)CC(NCc1ncc(-c3ccccc3)o1)CC2 (stereo not drawn) | -4.969%
73 | CC[C@@]1(O)CCN(C(=O)c2ccc(-n3cnnc3)cc2)C[C@H]1O | 5.833%
74 | Cc1ccc(C(=O)NC2CCCN(c3ncccn3)C2)cn1 (stereo not drawn) | 6.467%
75 | COc1ccc(CCNC(=O)C2CC2)c(Cl)c1 | -15.6%
76 | CCn1cc(C(=O)NCC(OC)c2cccc(Cl)c2)cn1 (stereo not drawn) | 4.602%
77 | O=C(OCc1ccccc1)C1CCCN1Cc1nc(C2CC2)no1 (stereo not drawn) | 13.28%
78 | CCc1nc(NS(=O)(=O)c2ccc(C)cc2Cl)no1 | -7.333%

Row | Structure (SMILES) | Percent Effect
79 | Cc1ccc(N2CC[C@@H]3[C@@H]2CCN3C(=O)Cc2ccsc2)nn1.O=C(O)C(F)(F)F | 97.7%
80 | CCCc1cc(N2CCCC2Cn2nc(C)nc2C)n2ncnc2n1 (stereo not drawn) | -15.77%
81 | CC1(Cc2ccc(F)cc2)Cc2cc(C(=O)NCCO)ccc2O1 (stereo not drawn) | 96.1%
82 | CCS(=O)(=O)CC(=O)NC(C)c1ccc(F)cc1F (stereo not drawn) | 5.956%
83 | CCN1CCN(S(=O)(=O)c2cn(C(C)C)cn2)c2ccccc21 | -8.79%
84 | CC(C)NC(=O)C(c1ccccc1)N1CCn2c(nnc2C2CC2)C1 (stereo not drawn) | 0.9151%
85 | COCC(=O)N1CCc2c(nnn2C)C1COCCN1CCCC1.O=C(O)C(F)(F)F (stereo not drawn) | -0.9958%
86 | O=C(O)C(F)(F)F.O=C1CCC2(CCN(c3ncc(F)cn3)CC2)N1Cc1ccncc1 | -48.93%
87 | CCCN1CCCC2(CCN(Cc3cncn3C3CCCC3)C2)C1=O (stereo not drawn) | 1.607%
88 | CC1CCCN(C(=O)CNC(=O)c2ccoc2)C1 (stereo not drawn) | 104.6%
89 | COCCC1CN(Cc2cn(CCC(N)=O)c3ccccc23)CCO1 (stereo not drawn) | -2.901%
90 | Cn1ccnc1-c1cnn(CC(=O)Nc2ccnn2C)c1 | -5.253%
91 | CC(=O)NC1CCCN(C(=O)CNc2cccc(C)c2Cl)C1 (stereo not drawn) | 6.978%
92 | Cn1cc(-c2ccc(C3CCCCN3Cc3cccnc3)cn2)cn1 (stereo not drawn) | 97.17%
93 | COc1ccc(CN(C)Cc2cccc(C#N)c2)c(OC)c1 | 0.7087%
94 | CCS(=O)(=O)CCNC(=O)NCc1ccccc1-n1cccn1 | -14.43%
95 | CN1CC2(CCN(Cc3ncc[nH]3)CC2)CC1=O | -5.481%
96 | Cn1cc(CN2CCc3ccc(=O)n(Cc4ccncc4)c3CC2)cn1.O=C(O)C(F)(F)F.O=C(O)C(F)(F)F | 104.6%
97 | Cc1cccc(N2CCOCC3(C2)CN(c2ccoc2)C(=O)CO3)n1.O=C(O)C(F)(F)F (stereo not drawn) | 101.1%
98 | O=C1NCCO[C@H]2CN(C(=O)c3cccs3)CC[C@@H]12 | -55.85%
99 | N#Cc1cccc(CN2C[C@@H](F)[C@@H](OCc3nc4cnccc4[nH]3)C2)c1 | -8.923%
100 | Cc1cnc(N2CCN3C[C@H](OCc4cccc(C)n4)C[C@H]3C2)nc1.O=C(O)C(F)(F)F.O=C(O)C(F)(F)F.O=C(O)C(F)(F)F | -4.424%
101 | Cn1ccc2c(-c3cc(N4CCOCC4)ncn3)ccnc21 | 96.13%
102 | COc1cnc(C2(O)CCN(C(=O)c3scnc3C)CC2)c(OC)n1 | 77.74%
103 | CNC(=O)[C@H]1C[C@@H]2CN(C(=O)c3cccnc3)C[C@@H]2N1S(C)(=O)=O.O=C(O)C(F)(F)F | 86.97%
